Laboratory results reported in PubChem BioAssay (NCATS).
“And” between values parts separate entries of the source, which are not always exact repeats. Identical values can stand only once. Records with an inconclusive call do not appear. The source made the active and inactive calls. Unless noted, calls follow the shape of the dose curve; as a rule, active = well fitted curve in the direction sought with a large enough effect; inconclusive = small, poorly fitted or top-dose-only effect, or another doubt; inactive = no such curve, though single readings can be large; an effect the other way counts as inactive or inconclusive.

Legend:
[1] = Cell Viability - LYMP2-022 (AID 987); conditions: LYMP2-022 lymphoblastoid cell viability; series mostly up to 92.2 µM;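 also: 0% = DMSO alone and full effect = tetraoctylammonium bromide at 92 µM; nearly all actives have a fitted effect of over 55% in size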
Procedure, shortened: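 Luminescent ATP read-out (CellTiter-Glo, 30 min, RT) after 24 hr, 37 C compound exposure of 2500 human lymphoblastoid cells/well in complete medium. Cytotoxicity taken as concentration-dependent ATP loss; AC50 from standard Hill equation.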

[2] = Cell Viability - LYMP2-024 (AID 988); conditions: LYMP2-024 lymphoblastoid cell viability; series mostly up to 92.2 µM;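 also: plate controls were DMSO only for no effect and 92 µM tetraoctylammonium bromide for full effect; nearly all actives have a fitted effect of over 60% in size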
Procedure, shortened: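 ATP-based luminescence (CellTiter-Glo, 30 min RT) after 24 h compound exposure at 37 C of 2500 lymphoblastoid cells/well; decrease in ATP taken as cytotoxicity. qHTS concentration-response fitted to standard Hill equation for AC50.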

[3] = Cell Viability - LYMP2-026 (AID 989); conditions: LYMP2-026 lymphoblastoid cell viability, qHTS; series mostly up to 92.2 µM; also: % is scaled to controls: 0 for no effect and ±100 for the full control effect; nearly all actives have a fitted effect of over 50% in size
Procedure, shortened: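 qHTS cytotoxicity: 2500 cells/well, 5 hr 37 C, compound 24 hr 37 C, CellTiter-Glo 30 min RT, luminescence. Tetraoctylammonium bromide positive control. AC50 via standard Hill fit.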

[4] = Cell Viability - LYMP1-002 - Assay at 24 hr (AID 993); conditions: LYMP1-002 lymphoblastoid cells viability; series mostly up to 92.2 µM; also: % is scaled to controls: 0 for no effect and ±100 for the full control effect
Procedure, shortened: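 CellTiter-Glo luminescence (intracellular ATP) after 24 h compound exposure, 37 C, in LYMP1-002 human lymphoblastoid cells; decreased ATP taken as cytotoxicity. AC50 from standard Hill fit of concentration-response curves.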

[5] = Cell Viability - LYMP1-002 - Assay at 40 hr (AID 994); conditions: LYMP1-002 lymphoblastoid cell viability; series mostly up to 92.2 µM;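 also: 0% = DMSO only and full inhibition = 92 µM tetraoctylammonium bromide; nearly all actives have a fitted effect of over 60% in size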
Procedure, shortened: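 qHTS cytotoxicity; 2500 cells/well, 5 hr 37 C settle, compound 40 hr 37 C. CellTiter-Glo, 30 min RT, luminescence (ATP). Concentration-response, Hill fit → AC50. Pos. ctrl tetraoctylammonium bromide.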

[6] = qHTS Assay for Identification of Small Molecule Inducers of Hypoxia Response (AID 2120; active = well fitted curve in the direction sought with a large enough effect in the signal ratio, with a control signal flat, not every such curve was filed as active; the % refers to the signal ratio; also: 0% is about no effect); conditions: hypoxia response reporter cells, beta-lactamase ratio readout; series mostly up to 104 µM
Procedure, shortened: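 Read-out: CCF4 FRET emission ratio 460nm/530nm (excitation 405nm), converted to %Activity, with AC50 fitted across a compound titration. ME-180 cells carried an HRE-driven beta-lactamase reporter; compound exposure 17 h, 37 degrees C.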

[7] = qHTS Assay for Lipid Storage Modulators (AID 1519; calls by dose curve); conditions: Drosophila S3 cells, BODIPY lipid droplet/cell ratio, laser cytometry, cells loaded with oleic acid; for activity change, negative = inhibition: at 57.5 µM (top of the series)
Procedure, shortened: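 Cells seeded at 5,000 per well were treated with compounds over a concentration series and loaded with oleic acid (400 uM, as added). Lipid droplet fluorescence (488 nm excitation, 500-530 nm channel) was read by laser-scanning cytometry and normalized to 20 uM Triacsin C.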

[8] = target: Alpha-galactosidase A (Homo sapiens) (UniProt P06280); test: Counterscreen for Glucocerebrosidase Inhibitors: qHTS Assay for Human alpha-Galactosidase at pH 4.5 (AID 992); conditions: purified enzyme, fluorogenic substrate; series mostly up to 76.9 µM; also: 0% is about no effect
Procedure, shortened: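 Fluorogenic 4-MU alpha-D-galactoside (80 uM) hydrolysis, 2 nM enzyme, pH 4.5 citrate buffer + 0.005% Tween-20; 20 min RT; NaOH/glycine pH 10 stop; Ex365/Em440. Compounds titrated 0.7 nM–77 uM; Hill-equation AC50.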

[9] = target: alpha-glucosidase (Oryza sativa, rice) (UniProt Q653V4); test: Counterscreen for Glucocerebrosidase Inhibitors: qHTS Assay for Rice alpha-Glucosidase at pH 5.0 (AID 997); conditions: rice alpha-glucosidase enzyme activity; series mostly up to 76.9 µM;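 also: 0% = full activity with enzyme and -100% = basal without enzyme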
Procedure, shortened: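 Endpoint fluorogenic assay at pH 5.0: compounds (0.7 nM to 77 uM) titrated against 4 nM rice enzyme and 400 uM 4-MU-alpha-glucoside for 20 min at room temperature; NaOH/glycine stop, read ex 365/em 440 nm, Hill-fitted AC50.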

[10] = Validation of Assay for Modulators of Lamin A Splicing (AID 1459; active = well fitted curve in the direction sought with a large enough effect in the signal ratio; the % refers to the signal ratio;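 also: cells exposed to compound for two days before reading; 0% is about no effect; ratio rise marks activators and ratio drop marks inhibitors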); conditions: Lamin A splicing dual RFP/GFP fluorescence reporter; series mostly up to 9.22 µM
Procedure, shortened: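 Dual-reporter HeLa S3 line (lamin A-EGFP minigene, DsRed2) treated with compounds 48 hrs, 0.5% DMSO final. Endpoint: EGFP/DsRed2 total intensity ratio from laser-scanning microplate cytometry.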

[11] = target: DNA repair nuclease/redox regulator APEX1 (Homo sapiens) (UniProt P27695); test: qHTS Validation Assay for Inhibitors of the Human Apurinic/apyrimidinic Endonuclease 1 (APE1) (AID 1705;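 also: TAMRA fluorescence gain over two minutes as APE1 cuts a quenched THF abasic duplex; % is scaled to controls: 0 for no effect and ±100 for the full control effect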); conditions: purified APE1 endonuclease activity, fluorescence, titration; series mostly up to 57.1 µM
Procedure, shortened: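 Substrate: 50 nM final fluorophore/quencher THF-abasic duplex. Enzyme preincubated with compounds 15 min, RT. Progress derived from fluorescence difference, third minus first kinetic read.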

[12] = target: Endonuclease 4 (Escherichia coli (strain K12)) (UniProt P0A6C1); test: Counterscreen for APE1 Inhibitors: qHTS Validation Assay for Inhibitors of Endonuclease IV (AID 1708); also: % is scaled to controls: 0 for no effect and ±100 for the full control effect; conditions: E. coli endonuclease IV, DNA cleavage fluorescence; series mostly up to 57.1 µM
Procedure, shortened: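 Measured as reaction progress, the fluorescence gain between first and third kinetic reads after adding 50 nM TAMRA/BHQ-2 THF duplex to 2 nM enzyme preincubated 15 min with compound; 2 mM MgCl2, pH 7.5.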

[13] = qHTS Assay for Modulators of Human Peripheral Myelin Protein 22 (PMP22) Expression/Activity (AID 1967; active = well fitted curve in the direction sought with a large enough effect in the signal ratio; the % refers to the signal ratio;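 also: 0% = untreated cells and 100% end not stated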); conditions: Cell-based PMP22 reporter, dual-color luciferase ratio, 0% = compound-free control cells, mouse Pmp22 promoter in mouse Schwann cells; series mostly up to 115 µM
Procedure, shortened: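 Engineered MSC80 cells, Pmp22-promoter green and EF-alpha red luciferase reporters; 24h compound treatment at 37 °C. Concentration-response fits on green, red and ratio signals, each overlap-corrected, with %Activity normalized to untreated wells.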

[14] = target: Ferritin light chain (Equus caballus) (UniProt P02791); test: qHTS Validation Assay for Identification of Novel General Anesthetics (AID 2323); conditions: horse apoferritin, anesthetic-site fluorescent probe displacement; series mostly up to 76.9 µM; also: % is scaled to controls: 0 for no effect and ±100 for the full control effect
Procedure, shortened: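 Normalized fluorescence response, scaled between free 1-AMA and 1-AMA/apoferritin complex, fitted to a four-parameter Hill equation for concentration-effect values. Binding mix: 10 uM horse-spleen apoferritin, 50% saturated 1-AMA in PBS; read 380/535 nm after 10 min.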

[15] = target: ATP-dependent DNA helicase Q1 (Homo sapiens) (UniProt P46063); test: qHTS Validation Assay for Inhibitors of RecQ-Like Dna Helicase 1 (RECQ1) (AID 2353); conditions: recombinant RECQ1 helicase DNA unwinding assay; series mostly up to 25.6 µM;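 also: plate controls were DMSO vehicle for no effect and enzyme-free control for full effect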
Procedure, shortened: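 RECQ1T1 50 nM; forked duplex (20 bp + 30-nt ss tails) 200 nM, ATP 2 mM final; pH 8.0, 2 mM MgCl2, 2.5 ug/ml poly(dI-dC); 15 min compound preincubation; discontinuous kinetic read over 2 h at RT.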

[16] = Cytometric Cell-Based qHTS for Inhibitors of the mTORC1 Signaling Pathway in MEF (Tsc2-/-, p53-/-) Cells (AID 2660); conditions: mTORC1 pathway cytometry; series mostly up to 38.3 µM;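 also: Tsc2 and p53 null MEFs carrying empty vector with compound for 24 h; percent of cells above a phospho-rpS6 to PI ratio cutoff in each well; plate controls were DMSO for no effect and rapamycin for full effect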
Procedure, shortened: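 Cells are plated, treated with compound for 24 hrs at 37 degree Celsius, then fixed, blocked and immunostained for phospho-rpS6 Ser235/236. Propidium iodide counterstain follows. Per-well % positive cells is derived from the PI-normalized phospho-S6 signal.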

[17] = High Content Imaging Cell-Based qHTS for Inhibitors of the mTORC1 Signaling Pathway in MEF (Tsc2-/-, p53-/-) Cells (AID 2666); conditions: at 38.3 µM (top of the series);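 also: percent of cells scored positive for phospho-rpS6 Ser235/236 immunostaining by imaging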
Procedure, shortened: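 Inhibition of rpS6 phosphorylation is measured by immunofluorescence imaging in empty-vector Tsc2-/-, p53-/- mouse embryonic fibroblasts after 24 hrs compound exposure at 37 degree Celsius. Results are reported as % positive cells per well.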

[18] = High Content Imaging Cell-Based qHTS for Inhibitors of the mTORC1 Signaling Pathway in MEF Cells (AID 2667); conditions: series mostly up to 38.3 µM;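 also: Tsc2-/- p53-/- MEFs stably re-expressing wild-type Tsc2 exposed 24 h; plate controls were DMSO wells for no effect and rapamycin control wells for full effect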
Procedure, shortened: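 Fixed-cell imaging of phospho-S6 (Ser235/236, Alexa-488) after 24 hrs of compound treatment at 37 degree Celsius. Signal was normalized to Hoechst, and thresholds from the highest and lowest wells split cells into % active versus % non-active.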

[19] = Cytometry Cell-Based qHTS for Inhibitors of the mTORC1 Signaling Pathway in MEF cells (AID 2668); conditions: mTORC1 pathway readout; series mostly up to 38.3 µM;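 also: Tsc2-/- p53-/- mouse embryonic fibroblasts stably re-expressing wild-type Tsc2; percent cells positive for phospho-rpS6 Ser235/236 relative to propidium iodide stain; plate controls were DMSO wells for no effect and 7.5 nM rapamycin control wells for full effect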
Procedure, shortened: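 In MEFs grown in DMEM + 10% FBS, a 24 hrs compound exposure preceded imaging of phospho-rpS6 Ser235/236 by laser-scanning cytometry.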

[20] = target: RecQ-like DNA helicase BLM (Homo sapiens) (UniProt P54132); test: qHTS Validation Assay for Inhibitors of Bloom's syndrome helicase (BLM) (AID 2364); conditions: BLM helicase DNA unwinding, fluorescence, in vitro; series mostly up to 57.1 µM;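 also: plate controls were DMSO vehicle for no effect and enzyme-free control for full effect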
Procedure, shortened: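 BLM 50 nM in 25 mM Tris-HCl pH 8.0, 5 mM NaCl, 2 mM MgCl2, 1 mM DTT, 0.01% Tween-20, 2.5 ug/ml poly(dI-dC); 15 min cpd preinc, RT. Start: 200 nM forked DNA + 2 mM ATP (final). TAMRA read, 2 reads 2 h apart.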

[21] = measured here: cell count channel max response
[22] = measured here: lipid channel max response

Sequence of Alpha-galactosidase A (Homo sapiens) (P06280 whole entry, looked up): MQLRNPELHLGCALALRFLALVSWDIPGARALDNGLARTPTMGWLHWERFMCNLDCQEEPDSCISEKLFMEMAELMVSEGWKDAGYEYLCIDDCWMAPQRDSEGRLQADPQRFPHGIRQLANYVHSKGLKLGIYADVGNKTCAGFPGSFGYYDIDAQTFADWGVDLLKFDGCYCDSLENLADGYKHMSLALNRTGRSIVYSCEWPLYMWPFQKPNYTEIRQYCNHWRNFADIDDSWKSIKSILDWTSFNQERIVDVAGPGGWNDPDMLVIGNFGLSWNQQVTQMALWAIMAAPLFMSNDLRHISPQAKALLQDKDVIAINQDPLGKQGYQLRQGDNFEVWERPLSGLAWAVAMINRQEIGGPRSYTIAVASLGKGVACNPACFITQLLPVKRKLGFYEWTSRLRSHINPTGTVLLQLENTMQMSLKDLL
Sequence of ATP-dependent DNA helicase Q1 (Homo sapiens) (P46063 whole entry, looked up): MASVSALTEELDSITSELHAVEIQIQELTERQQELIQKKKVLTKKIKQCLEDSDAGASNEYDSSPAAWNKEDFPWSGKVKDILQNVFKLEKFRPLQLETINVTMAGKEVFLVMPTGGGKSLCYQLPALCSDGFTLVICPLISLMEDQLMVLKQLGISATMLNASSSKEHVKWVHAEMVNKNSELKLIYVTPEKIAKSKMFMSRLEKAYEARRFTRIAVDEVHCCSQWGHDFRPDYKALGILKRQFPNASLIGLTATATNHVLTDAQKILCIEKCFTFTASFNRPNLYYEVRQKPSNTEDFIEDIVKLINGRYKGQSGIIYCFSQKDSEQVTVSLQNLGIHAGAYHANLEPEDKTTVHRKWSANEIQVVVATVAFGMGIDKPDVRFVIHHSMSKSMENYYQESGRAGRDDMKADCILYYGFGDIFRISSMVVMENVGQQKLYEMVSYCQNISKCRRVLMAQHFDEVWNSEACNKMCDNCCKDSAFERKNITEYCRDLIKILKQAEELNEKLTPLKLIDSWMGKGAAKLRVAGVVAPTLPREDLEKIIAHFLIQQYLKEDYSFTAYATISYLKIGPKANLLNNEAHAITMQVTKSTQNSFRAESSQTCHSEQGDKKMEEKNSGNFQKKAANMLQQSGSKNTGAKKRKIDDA
Sequence of DNA repair nuclease/redox regulator APEX1 (Homo sapiens) (P27695 whole entry, looked up): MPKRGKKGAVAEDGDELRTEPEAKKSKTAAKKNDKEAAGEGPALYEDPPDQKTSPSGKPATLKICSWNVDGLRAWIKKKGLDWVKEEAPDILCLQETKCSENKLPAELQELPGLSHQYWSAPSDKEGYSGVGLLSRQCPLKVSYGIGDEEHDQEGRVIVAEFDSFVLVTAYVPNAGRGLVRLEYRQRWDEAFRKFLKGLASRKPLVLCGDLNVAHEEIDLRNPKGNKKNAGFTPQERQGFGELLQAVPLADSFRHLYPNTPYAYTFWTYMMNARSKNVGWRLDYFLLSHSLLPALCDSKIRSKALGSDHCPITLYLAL
Sequence of Ferritin light chain (Equus caballus) (P02791 2-175 limits assumed): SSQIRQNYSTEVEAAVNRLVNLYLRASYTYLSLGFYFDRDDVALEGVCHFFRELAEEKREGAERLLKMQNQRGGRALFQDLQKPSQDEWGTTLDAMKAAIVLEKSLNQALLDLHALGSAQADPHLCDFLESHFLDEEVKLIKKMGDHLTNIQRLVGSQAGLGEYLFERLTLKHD
Sequence of RecQ-like DNA helicase BLM (Homo sapiens) (P54132 whole entry, looked up): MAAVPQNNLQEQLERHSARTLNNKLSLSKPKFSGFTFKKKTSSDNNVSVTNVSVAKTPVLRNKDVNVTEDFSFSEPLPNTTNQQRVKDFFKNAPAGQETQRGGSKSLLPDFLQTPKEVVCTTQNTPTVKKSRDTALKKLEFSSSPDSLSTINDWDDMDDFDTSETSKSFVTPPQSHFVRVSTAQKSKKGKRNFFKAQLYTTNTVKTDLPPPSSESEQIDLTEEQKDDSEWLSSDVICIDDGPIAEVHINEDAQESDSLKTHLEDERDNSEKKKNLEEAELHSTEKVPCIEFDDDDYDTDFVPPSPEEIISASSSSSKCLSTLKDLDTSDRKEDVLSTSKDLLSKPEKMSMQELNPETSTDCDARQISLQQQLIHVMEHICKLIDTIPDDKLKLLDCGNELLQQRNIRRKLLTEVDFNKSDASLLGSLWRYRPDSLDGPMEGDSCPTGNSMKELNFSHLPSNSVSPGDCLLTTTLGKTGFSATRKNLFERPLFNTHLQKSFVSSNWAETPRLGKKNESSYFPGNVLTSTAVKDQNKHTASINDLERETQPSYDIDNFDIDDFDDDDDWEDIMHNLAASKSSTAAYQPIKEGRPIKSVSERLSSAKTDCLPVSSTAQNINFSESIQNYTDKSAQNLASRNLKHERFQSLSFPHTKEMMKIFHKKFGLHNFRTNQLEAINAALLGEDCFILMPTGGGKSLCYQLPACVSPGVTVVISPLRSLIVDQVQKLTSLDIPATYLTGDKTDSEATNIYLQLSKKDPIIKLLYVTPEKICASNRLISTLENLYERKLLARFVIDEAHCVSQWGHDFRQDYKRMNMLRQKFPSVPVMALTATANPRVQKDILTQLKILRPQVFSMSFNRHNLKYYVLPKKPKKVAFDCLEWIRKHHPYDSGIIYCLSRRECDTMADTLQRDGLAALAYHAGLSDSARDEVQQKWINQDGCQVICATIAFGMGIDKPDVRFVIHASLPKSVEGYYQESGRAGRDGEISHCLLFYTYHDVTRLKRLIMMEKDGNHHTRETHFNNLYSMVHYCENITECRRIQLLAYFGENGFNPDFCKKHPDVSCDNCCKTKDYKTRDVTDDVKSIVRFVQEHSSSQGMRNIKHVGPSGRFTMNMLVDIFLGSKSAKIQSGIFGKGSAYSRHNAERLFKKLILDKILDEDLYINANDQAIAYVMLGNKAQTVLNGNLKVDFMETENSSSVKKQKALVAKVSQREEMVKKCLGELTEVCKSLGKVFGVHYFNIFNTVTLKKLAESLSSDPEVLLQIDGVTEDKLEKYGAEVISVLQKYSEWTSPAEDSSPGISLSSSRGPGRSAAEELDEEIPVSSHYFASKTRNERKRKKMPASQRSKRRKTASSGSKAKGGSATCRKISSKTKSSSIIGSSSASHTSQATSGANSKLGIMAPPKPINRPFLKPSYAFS

CN(C)Cc1ccccc1
inactive: outcome [1] | outcome [2] | outcome [3] | outcome [4] | outcome [5] | outcome [6]

C1CNCCN1
inactive: activity change, negative = inhibition [7] 8.66%
6.29%: max response [7, 21]
18.5%: max response [7, 22]

C=Cc1ccccc1
inactive: outcome [2] | outcome [3] | outcome [4] | outcome [5] | outcome [6]

Cc1ccc(OC[C@H](O)[C@H](C)NC(C)C)c2c1CCC2
5.72%: max response [7, 21]
inactive: outcome [8] | outcome [9] | activity change, negative = inhibition [7] -0.878%
7.78%: max response [7, 22]

CCCCCCCCCCCCCCCC(=O)OC/C=C(C)/C=C/C=C(C)/C=C/C1=C(C)CCCC1(C)C
14%: max response [7, 22]
7.5%: max response [7, 21]
inactive: activity change, negative = inhibition [7] 3.99%

COC(C)=O
inactive: outcome [1] | outcome [2] | outcome [3] | outcome [4] | outcome [5] | outcome [6]

NCCCC(=O)O
inactive: outcome [8] | outcome [9] | outcome [10] | activity change, negative = inhibition [7] -0.209% and 6.45% and 0.252% | outcome [11] | outcome [12] | outcome [13] | outcome [14] | outcome [15] | outcome [16] | outcome [17] | outcome [18] | outcome [19]
-6.14% and 11.3% and -29.6%: max response [7, 22]
-9.18% and 2.91% and -17.1%: max response [7, 21]

CCCCCCCCCC(=O)O
inactive: outcome [1] | outcome [2] | outcome [3] | outcome [4] | outcome [5] | outcome [6]

CN[C@H]1CC[C@@H](c2ccc(Cl)c(Cl)c2)c2ccccc21
inactive: outcome [8] | outcome [9] | outcome [11] | outcome [12] | outcome [15] | outcome [20]

O=C(O)CC(O)(CC(=O)O)C(=O)O
inactive: outcome [1] | outcome [3] | outcome [4] | outcome [5] | activity change, negative = inhibition [7] -0.75% | outcome [6]
16%: max response [7, 22]
14.5%: max response [7, 21]
